PubChem BioAssay AID720648 (The Scripps Research Institute Molecular Screening Center, 2013)
Among all 370,000 compounds or so, about 3,100 (0.84%) were called active.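 Rule for the calls: active = inhibition above the mean of compounds lying between control limits plus 3 SD, set per campaign (cut at about 8.5% in these data); inactive = the rest.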 The full list was thinned out, with actives kept by preference.

Each molecule was assayed against Disintegrin and metalloproteinase domain-containing protein 17 (Homo sapiens) (UniProt P78536) (assay: ADAM17 inhibitors, primary screen, biochemical, QFRET (AID 720648;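 note: 0% = DMSO-only wells as the low control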)). Conditions: recombinant ADAM17, EDANS/DABCYL FRET peptide cleavage; at 6.95 µM; active compounds read high.
Disintegrin and metalloproteinase domain-containing protein 17 (Homo sapiens), sequence (P78536 215-824 limits assumed): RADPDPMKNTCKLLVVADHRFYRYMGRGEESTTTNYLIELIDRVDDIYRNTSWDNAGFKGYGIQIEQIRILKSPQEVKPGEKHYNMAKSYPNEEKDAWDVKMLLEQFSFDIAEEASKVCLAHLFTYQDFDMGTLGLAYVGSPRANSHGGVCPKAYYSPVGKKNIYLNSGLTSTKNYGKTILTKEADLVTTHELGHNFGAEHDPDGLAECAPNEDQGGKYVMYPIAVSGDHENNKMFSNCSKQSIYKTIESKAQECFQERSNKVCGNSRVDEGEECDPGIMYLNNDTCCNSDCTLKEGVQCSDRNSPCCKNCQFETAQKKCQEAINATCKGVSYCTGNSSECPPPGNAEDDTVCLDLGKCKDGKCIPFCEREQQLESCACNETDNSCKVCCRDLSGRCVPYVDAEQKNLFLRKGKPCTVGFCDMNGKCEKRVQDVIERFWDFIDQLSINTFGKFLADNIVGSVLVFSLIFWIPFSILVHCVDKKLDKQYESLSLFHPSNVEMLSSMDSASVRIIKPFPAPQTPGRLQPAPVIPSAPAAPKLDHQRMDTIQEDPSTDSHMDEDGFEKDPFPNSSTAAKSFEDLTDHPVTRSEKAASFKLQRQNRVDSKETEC
For `Cc1ccc(-n2c(SCC(=O)Nc3ccc(S(=O)(=O)Nc4nccs4)cc3)nnc2-c2ccncc2)cc1`, the inhibition was -0.27% (inactive).
In the case of `CCSc1nnc(SCC(=O)NNC(=O)c2ccccc2F)s1`, the inhibition is reported as -2.03% (inactive).
For `COC(=O)c1c(C)oc(C)c1S(=O)(=O)NCc1ccc(Cl)cc1`, the inhibition was -1.53% (inactive).
`CCCCCC(=O)N1C[C@H](O)[C@@H](n2cc(COC(=O)c3ccccc3)nn2)C[C@@H]1c1ccc(C)cc1` was tested, and the inhibition was 8.64% (active).
`O=C(COC(=O)CCc1nc2ccccc2c(=O)[nH]1)Nc1ccc(N2CCOCC2)cc1` was tested, and the inhibition was -2.52% (inactive).
With `C=CCOC/C=C/C#CCN(CC=C)Cc1ccc(OC)cc1OC` the inhibition was -0.84% (inactive).
`Cc1ccc(-n2c(SCC(=O)Nc3ccc(S(=O)(=O)Nc4nccs4)cc3)nnc2-c2cccnc2)cc1` was tested, and the inhibition was 5.12% (inactive).
`COCCCNC(=O)C[C@H]1C[C@@]2(C(=O)OC)C(=C[C@H](C(C)(C)C)O[C@@H]2C)N(Cc2ccc(Cl)cc2Cl)C1=O` was tested, and the inhibition was 3.29% (inactive).
For `CCCCn1ccnc1C(=O)c1cccc(S(=O)(=O)N2c3ccccc3CC2C)c1` (stereo not drawn), the inhibition was 11.1% (active).
For `CC(C)(C)c1ccc(C(=O)Nc2cc(Cl)c(Br)cc2C(=O)O)cc1`, the inhibition was 8.45% (inactive).
In the case of `CCCC1CCC2(CCCN2CCOC(=O)NCc2ccccc2)CC1` (stereo not drawn), the inhibition is reported as -6.91% (inactive).
For `O=C(C1=C[C@H](c2ccc(C(F)(F)F)cc2)C[C@H](OCc2ccc(CO)cc2)O1)N1CCN(Cc2ccccc2)CC1`, the inhibition was 5.72% (inactive).
With `N#Cc1ccc(OC[C@@H](O)CN2CCC(C(O)(c3ccccc3)c3ccccc3)CC2)c(F)c1` the inhibition was 0.92% (inactive).
`O=C(CSCc1ccc([N+](=O)[O-])cc1)Nc1cccc(C(=O)Nc2ccccc2C(=O)O)c1` was tested, and the inhibition was 0.74% (inactive).
`COc1ccc(C(CCN(Cc2ccc(OC)c(OC)c2)C(=O)CCl)c2ccccc2)cc1` (stereo not drawn) was tested, and the inhibition was 12.5% (active).
`Nn1c(SCC(=O)Nc2cccc3ccccc23)nnc1-c1cc(-c2ccc(F)cc2)n[nH]1` was tested, and the inhibition was -1.2% (inactive).
In the case of `O=C(Nc1ccc(C(=O)NCc2ccccc2Cl)cc1)C1=CSCCO1`, the inhibition is reported as 10.3% (active).
With `O=C(C(=O)N1CCC(CNS(=O)(=O)Cc2ccccc2)CC1)c1cc2ccccc2o1` the inhibition was -3.01% (inactive).
In the case of `COc1ccccc1C(=O)NCC(=O)NCCSc1ccc(Br)cc1`, the inhibition is reported as 2.38% (inactive).
`CC(C)(C)c1ccc(Cn2nnc3c(=O)[nH]c(C4CCCN(C(=O)c5ccco5)C4)nc32)cc1` (stereo not drawn) was tested, and the inhibition was -1.56% (inactive).
With `C#CCCN([C@H](C(=O)OC)C(C)C)S(=O)(=O)c1ccc(F)cc1Br` the inhibition was 2.67% (inactive).
`O=C(CSc1nc(Nc2ccccc2)nc(N2CCOCC2)n1)Nc1cc(Cl)ccc1O` was tested, and the inhibition was 10.2% (active).
In the case of `CCOC(=O)C1CCN(C(=O)C(C)(C)NC(=O)Nc2ccc(F)c(F)c2)CC1`, the inhibition is reported as 0.09% (inactive).
`COc1ccc(N2CCN(CCNS(=O)(=O)c3ccc(C(C)(C)C)cc3)CC2)cc1` was tested, and the inhibition was 1.38% (inactive).
With `CC(C)c1ccc(S(=O)(=O)N2CCN(C(C)C(=O)NC3CCCC3)CC2)cc1` (stereo not drawn) the inhibition was 0.12% (inactive).
For `CCC(C)(C)NC(=O)C(c1cccn1C)N(Cc1ccc(C)cc1)C(=O)Cn1nnc2ccccc21` (stereo not drawn), the inhibition was 0.71% (inactive).
With `CCOc1ccc(OCC)c(-c2c(=O)n(OCc3ccc(Cl)cc3)c3ccccc3[n+]2[O-])c1` the inhibition was 9.36% (active).
With `CCOc1ccccc1CNS(=O)(=O)c1cc(-c2cc(C)no2)ccc1C` the inhibition was 10.2% (active).
For `CN1C(=O)c2cc(NS(C)(=O)=O)ccc2OC[C@@H]2O[C@@H](CC(=O)NCc3ccc(-c4ccccc4)cc3)CC[C@H]21`, the inhibition was -3.9% (inactive).
With `COc1ccc(Cn2ccc3ccc(-c4ccc5ccn(Cc6ccccc6C)c5c4)cc32)cc1` the inhibition was -14.6% (inactive).
`C[C@@H]1CN([C@@H](C)CO)C(=O)c2cccc(NC(=O)Nc3cccc4ccccc34)c2O[C@H]1CN(C)S(=O)(=O)c1ccccc1F` was tested, and the inhibition was -10.5% (inactive).
`Cc1ccc(-n2c(SCC(=O)Nc3cccc4ccccc34)nnc2-c2ccccn2)cc1` was tested, and the inhibition was 0.17% (inactive).
With `COC(=O)[C@]12C[C@H](CC(=O)NCC34CC5CC(CC(C5)C3)C4)C(=O)N(Cc3ccc(Cl)cc3Cl)C1=C[C@H](COCc1ccccc1)O[C@@H]2C` the inhibition was -3.09% (inactive).
For `O=C(OC12CCCN(C1)/C(=C/c1ccccc1)C2)c1ccco1` (stereo not drawn), the inhibition was 6.28% (inactive).
With `COc1ccc(CCN(C(=O)COc2ccccc2)c2nc(-c3ccccc3)cs2)cc1OC` the inhibition was 9.24% (active).
For `Cc1nc(CNc2ncnc3ccc(-c4ccc5c(c4)OCO5)cc23)cs1`, the inhibition was -54.3% (inactive).
`Cc1cccc(N2C(=O)N3[C@H](c4ccc(F)cc4)[C@@H]4C(=O)N(C5CCCCC5)C(=O)[C@@H]4[C@]3(Cc3ccccc3)C2=O)c1` was tested, and the inhibition was 1.18% (inactive).
In the case of `O=C(COC(=O)c1ccccc1)Nc1ccccc1Sc1ccccc1`, the inhibition is reported as 9.99% (active).
With `O=C(CCCCCN1C(=O)C2C3C=CC(C3)C2C1=O)Nc1ccccn1` (stereo not drawn) the inhibition was 2.59% (inactive).
`COc1cc(/C=C/C(=O)n2cnc3ccccc32)cc(OC)c1OC` was tested, and the inhibition was -11.9% (inactive).
In the case of `Cc1ccc(-n2c(Cc3cccs3)nnc2SCC(=O)OC(C)C)cc1`, the inhibition is reported as -0.84% (inactive).
`Cc1ccc(S(=O)(=O)N(C)CC(=O)NCCc2c[nH]c3ccccc23)cc1` was tested, and the inhibition was 0.52% (inactive).
With `CC(C)N(C(=O)[C@H]1C[C@H](CC(=O)NC(C)(C)C)C(=O)N2CCc3c([nH]c4ccc(Cl)cc34)[C@]12C)C(C)C` the inhibition was 8.65% (active).
In the case of `N#CCC[C@H]1CC[C@]2(CCCN(Cc3ccc(Cl)cc3)C2)O1`, the inhibition is reported as -4.85% (inactive).
`C=C(C)COc1ccc(-c2n[nH]c(C)c2-c2ccccc2)c(O)c1` was tested, and the inhibition was 10.9% (active).
For `COc1ccc(NS(=O)(=O)c2ccc(O)c(C(=O)OCC(=O)NC3CCCCC3)c2)cc1`, the inhibition was -2.64% (inactive).
For `COc1ccc2c(C(C)c3ccc(N)cc3)cn(C)c2c1` (stereo not drawn), the inhibition was 1.72% (inactive).
In the case of `Clc1ccc(-n2c(COc3ccccc3)nnc2SCc2nc3ccccc3[nH]2)cc1`, the inhibition is reported as 1.5% (inactive).
In the case of `C[C@@H]1COc2cccc(N3CCCC3)c2S(=O)(=O)N1C`, the inhibition is reported as -5.16% (inactive).
`Cc1ccc(C)c(NC(=S)NCC(c2cccnc2)N2CCOCC2)c1` (stereo not drawn) was tested, and the inhibition was 4.64% (inactive).
For `COc1cc(NC(=O)CCS(=O)(=O)c2ccc3c(c2)oc(=O)n3C)cc(OC)c1`, the inhibition was 8.71% (active).
For `CCOC(=O)N1CCN(C(=O)C[C@@H]2C(=O)N(CCc3ccc(Cl)cc3)C3=CCCC[C@]32C(=O)OCC)CC1`, the inhibition was -1.27% (inactive).
For `Cc1cc(C)c(C#N)c(SCc2ccc3c(c2)OCO3)n1`, the inhibition was -0.68% (inactive).
With `CN(CCO)c1cccc2c1S(=O)(=O)N(Cc1cn(Cc3ccc(C(F)(F)F)cc3)nn1)Cc1ccccc1O2` the inhibition was -1.94% (inactive).
With `O=C(COc1cc(Cl)c(Cl)cc1Cl)NC(=O)NC1CCCC1` the inhibition was -3.67% (inactive).
For `Cc1cccc(C(=O)Nc2c(-c3ccc(F)cc3)nc3ncccn23)c1`, the inhibition was -94.5% (inactive).
`O=C(COC(=O)CCCSc1nc2ccccc2[nH]1)Nc1ccc(Oc2ccccc2)cc1` was tested, and the inhibition was 10.8% (active).
With `COc1ccccc1C(=O)NC1CCCCN(C(C)C)C1=O` (stereo not drawn) the inhibition was -7.08% (inactive).
With `COC1=C[C@H](C(=O)NCCNC(C)=O)[C@H](C)[C@@H](c2ccccc2)CC1=O` the inhibition was -1.19% (inactive).
For `C=CCN1C(=O)[C@@H](CC(=O)NCCCOCCCC)[C@]2(C(=O)OCC)CCCCC/C=C/12`, the inhibition was -0.06% (inactive).
For `COC(=O)C1CN(Cc2ccc(F)cc2)CCS(=O)(=O)N1Cc1ccc(Cl)cc1` (stereo not drawn), the inhibition was -3.73% (inactive).
With `Oc1ccc(/C=C/c2c(F)cccc2F)c2cccnc12` the inhibition was -0.42% (inactive).
With `CC(C)Oc1cc(F)ccc1-c1cc(C(=O)Nc2ccc(F)cc2)[nH]n1` the inhibition was 2.41% (inactive).
For `C=CC[C@@H](Cc1ccc(F)cc1)C(=O)OC[C@H]1CCCN1C(=O)[C@H](CC=C)CC(=O)N(CCO)Cc1ccccc1`, the inhibition was 1.4% (inactive).
With `CC(C)N(C(=O)[C@H]1C[C@H](CC(=O)NCCC2=CCCCC2)C(=O)N2CCc3c([nH]c4cc(CCC(=O)N(C)C)ccc34)[C@]12C)C(C)C` the inhibition was -3.26% (inactive).
`CN(C(N)=NC(=O)/C=C/c1ccccc1)C(C#Cc1ccccc1)Cc1ccccc1` (stereo not drawn) was tested, and the inhibition was 0.96% (inactive).
`O=C1CC[C@@]23CCCN2C(=O)CCC[C@H]3[C@H]1Cc1ccccc1` was tested, and the inhibition was -7.14% (inactive).
In the case of `COC(=O)C1CN(Cc2cn(Cc3ccc(F)cc3)nn2)CCS(=O)(=O)N1Cc1ccc(Cl)cc1` (stereo not drawn), the inhibition is reported as 1.41% (inactive).
With `COc1ccc(C2Nc3ccccc3C(=O)N2Cc2cccs2)cc1COc1c(C)cccc1C` (stereo not drawn) the inhibition was -93.1% (inactive).
In the case of `Cc1ccc(S(=O)(=O)N2CCN(C(=O)COC(=O)c3c(C)cc(C)cc3C)CC2)c(C)c1`, the inhibition is reported as 19.5% (active).
`O=C(NC1CCCC1)C1CSCCS(=O)(=O)N1Cc1ccccc1` (stereo not drawn) was tested, and the inhibition was -0.05% (inactive).
For `Cc1cc(NC(=O)CN2C(=O)NC(CCc3ccccc3)C2=O)no1` (stereo not drawn), the inhibition was -0.8% (inactive).
`CCOC(=O)[C@]12CCCC3=C1N(CCC3)C(=O)[C@@H](CC(=O)N1CCSCC1)C2` was tested, and the inhibition was 0.18% (inactive).
For `O=C(CSc1ccccc1)Nc1cc(Cl)ccc1Oc1ccccc1`, the inhibition was 2.94% (inactive).
`CC1CCN(c2ccc(C(=O)O)cc2NS(=O)(=O)c2ccc(Br)s2)CC1` was tested, and the inhibition was -2.39% (inactive).
With `COc1ccc(C(CNC(=O)c2ccc(S(=O)(=O)Nc3ccccc3C)cc2)N2CCOCC2)cc1` (stereo not drawn) the inhibition was -1.54% (inactive).
With `CN(C)c1ccc(NC(=O)NC2CCCCN(Cc3ccc(Cl)cc3)C2=O)cc1` (stereo not drawn) the inhibition was 8.69% (active).
With `CCC(CO)Nc1cccc2c1S(=O)(=O)N(Cc1cn(Cc3ccccc3C(F)(F)F)nn1)Cc1ccccc1O2` (stereo not drawn) the inhibition was -3.41% (inactive).
`CNC(=O)C[C@H]1C(=O)N(c2ccc(OC)cc2)C[C@@H]1Cc1ccccc1` was tested, and the inhibition was -1.23% (inactive).
`COc1ccc(-c2cc(-c3nnc(SCC(=O)Nc4cccc5ccccc45)n3N)[nH]n2)cc1` was tested, and the inhibition was -3.93% (inactive).
With `COC(=O)[C@]12C[C@H](CC(=O)N3CCOCC3)C(=O)N(Cc3ccc(Cl)cc3Cl)C1=C[C@H](COCc1ccccc1)O[C@@H]2C` the inhibition was 0.56% (inactive).
In the case of `CCN1C(=O)[C@H]2[C@@H](c3ccc(C)cc3)N3C(=O)N(c4cccc(Br)c4)C(=O)[C@@]3(CC)[C@H]2C1=O`, the inhibition is reported as 1.14% (inactive).
With `COc1ccc(CNS(=O)(=O)c2cc(-c3cc(C)no3)ccc2C(C)C)cc1` the inhibition was 3.19% (inactive).
